Reference: PubChem BioAssay (NCI)
Compounds without any hit were thinned out: in the full panel of roughly 83,000, 20% have a hit.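 Interpretation: 100, growth as untreated; towards 0, rising growth inhibition; 0, no net growth; 0 to -100, cell death. Compounds scoring below 10 were considered active.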 The source made the active and inactive calls.

Tests used:
Assay in all cases: NCI-60 one-dose screen, 48 h (100 = growth as untreated, 0 = no growth, -100 = all killed)
Conditions in all cases: 10 µM
DU-145 prostate = test system: DU-145 prostate
K-562 leukemia = test system: K-562 leukemia
MALME-3M melanoma = test system: MALME-3M melanoma
MDA-MB-231 breast = test system: MDA-MB-231 breast
SF-268 CNS = test system: SF-268 CNS
SF-295 CNS = test system: SF-295 CNS
SF-539 CNS = test system: SF-539 CNS
UACC-257 melanoma = test system: UACC-257 melanoma
M14 melanoma = test system: M14 melanoma
RXF 393 renal = test system: RXF 393 renal

Measured: growth

CC(=O)Nc1ccc(-c2cn(-c3cccc(C(=O)Nc4cccc(OC(F)(F)F)c4)c3)nn2)cn1
inactive: DU-145 prostate 84.4% | K-562 leukemia 61.8% | MALME-3M melanoma 26.4% | MDA-MB-231 breast 97.4% | SF-268 CNS 86.3% | SF-295 CNS 87.4% | SF-539 CNS 84.3% | UACC-257 melanoma 89.8% | M14 melanoma 80.4%

COc1cc(/C=C/C(=O)c2ccc(C(F)(F)F)cc2)ccc1Oc1nc(Nc2ccc(F)cc2)nc(N(C)C)n1
inactive: DU-145 prostate 82.9% | K-562 leukemia 48.2% | MALME-3M melanoma 87.7% | MDA-MB-231 breast 85.6% | SF-268 CNS 65.5% | SF-295 CNS 64.1% | SF-539 CNS 93.8% | UACC-257 melanoma 75.1% | M14 melanoma 72.8%

COc1cc(NC(=O)CSc2nnc(-c3ccc4nc(-c5ccc(Cl)cc5)[nH]c4c3)o2)cc(OC)c1OC
inactive: DU-145 prostate 73.8% | K-562 leukemia 31.3% | MALME-3M melanoma 66.5% | MDA-MB-231 breast 75.2% | SF-268 CNS 76.1% | SF-295 CNS 48% | SF-539 CNS 43.7% | UACC-257 melanoma 94.4% | M14 melanoma 69.5%

CCCn1c(=O)c2[nH]c(-c3ccc(OCc4nc5ccccc5[nH]4)cc3)nc2n(CCC)c1=O
active: MALME-3M melanoma -36.4% | MDA-MB-231 breast -42.6% | SF-539 CNS -44.3%
inactive: DU-145 prostate 54% | K-562 leukemia 76% | SF-268 CNS 38% | SF-295 CNS 37.4% | UACC-257 melanoma 82.3% | M14 melanoma 73.7%

OCCNc1oc(-c2ccccc2)nc1[P+](c1ccccc1)(c1ccccc1)c1ccccc1
active: MALME-3M melanoma -26.1% | MDA-MB-231 breast -5.38% | SF-268 CNS 5.6% | UACC-257 melanoma -9.09%
inactive: DU-145 prostate 16.6% | K-562 leukemia 11.2% | SF-295 CNS 20.7% | SF-539 CNS 16.7% | M14 melanoma 11%

CCOP(=O)(OCC)O[C@H]1CC[C@]2(C)[C@H]3CC[C@@H]4[C@@H]([C@](C)(O)CCC=C(C)C)CC[C@@]4(C)[C@]3(C)CC[C@H]2C1(C)C
active: UACC-257 melanoma 9.27%
inactive: DU-145 prostate 41.4% | K-562 leukemia 13% | MALME-3M melanoma 40.3% | MDA-MB-231 breast 13.9% | SF-268 CNS 45.9% | SF-295 CNS 32.1% | SF-539 CNS 42.7% | M14 melanoma 29%

O=[N+]([O-])c1ccc(-c2nc(-c3ccccc3)c(-c3ccccc3)n2-c2ccc(S(=O)(=O)Nc3ncccn3)cc2)cc1
active: SF-295 CNS 9.39%
inactive: DU-145 prostate 64.4% | K-562 leukemia 47.1% | MALME-3M melanoma 87.2% | MDA-MB-231 breast 43.2% | SF-268 CNS 31.7% | SF-539 CNS 53.9% | UACC-257 melanoma 63.9% | M14 melanoma 40.6%

Cc1ccc(-c2nc(Nc3ccccc3C(=O)O)c3ccccc3n2)cc1
inactive: DU-145 prostate 19.4% | K-562 leukemia 17.6% | MALME-3M melanoma 19.6% | MDA-MB-231 breast 35.4% | SF-268 CNS 11.2% | SF-539 CNS 21.3% | UACC-257 melanoma 28.6% | M14 melanoma 12.6%
active: SF-295 CNS 5.81%

COc1ccc2[nH]cc(/C=N/Nc3ccc(Br)cn3)c2c1
active: K-562 leukemia 9.92% | MDA-MB-231 breast 6.27% | M14 melanoma 8.66%
inactive: DU-145 prostate 40.7% | MALME-3M melanoma 63.9% | SF-268 CNS 21% | SF-295 CNS 17.4% | SF-539 CNS 18.8% | UACC-257 melanoma 52.6%

C=CC(=O)Nc1ccc(C(=O)/C=C/c2ccc(N(C)CCF)cc2)c(O)c1
inactive: MDA-MB-231 breast 17%
active: DU-145 prostate -51.2% | K-562 leukemia 9.77% | MALME-3M melanoma -50.1% | RXF 393 renal -82.4% | SF-268 CNS -19.7% | SF-295 CNS -4.58% | SF-539 CNS -81.5% | UACC-257 melanoma -61.6% | M14 melanoma -56.3%

COc1ccc(-c2cc(C(=O)N=Nc3c(O)[nH]c4ccccc34)c3ccccc3n2)cc1
active: DU-145 prostate -92.8% | MALME-3M melanoma -54.6% | MDA-MB-231 breast -58.8% | SF-268 CNS -0.0948% | SF-295 CNS 4.82% | SF-539 CNS -76%
inactive: K-562 leukemia 25.7% | UACC-257 melanoma 47.8% | M14 melanoma 11.1%

Cc1ccc2nc(COc3ccc(C(=O)NNC(=S)NCCc4ccccc4)cc3)[nH]c2c1
inactive: DU-145 prostate 98.9% | K-562 leukemia 85.7% | MALME-3M melanoma 64.8% | MDA-MB-231 breast 29.6% | SF-268 CNS 33.6% | SF-295 CNS 79.3% | UACC-257 melanoma 103% | M14 melanoma 106%
active: SF-539 CNS -1.98%

N#Cc1ccc(-c2nn(-c3ccc(C(=O)O)cc3)cc2CNc2ccc(Cl)cc2)cc1
inactive: DU-145 prostate 97.6% | K-562 leukemia 69.4% | MALME-3M melanoma 102% | MDA-MB-231 breast 90.6% | SF-268 CNS 78.6% | SF-295 CNS 63.3% | SF-539 CNS 80.1% | UACC-257 melanoma 97.8% | M14 melanoma 83.4%

O=C(Nc1cccc(C(F)(F)F)c1)c1cncc(C#Cc2cnc3ccc(N4CCOCC4)nn23)c1
active: DU-145 prostate 0.548% | K-562 leukemia 9.1% | MALME-3M melanoma -29.7% | MDA-MB-231 breast -8.01% | SF-268 CNS -31% | SF-295 CNS -8.57% | SF-539 CNS -88.1% | UACC-257 melanoma 3.22% | M14 melanoma -49.3%

CCCn1c(=O)c2[nH]c(-c3ccc(OCc4nc5ccc(C(F)(F)F)cc5[nH]4)cc3)nc2n(CCC)c1=O
inactive: DU-145 prostate 58.3% | K-562 leukemia 34.9% | MALME-3M melanoma 14.2% | MDA-MB-231 breast 11.1% | SF-268 CNS 57.2% | SF-295 CNS 38.8% | UACC-257 melanoma 65.5% | M14 melanoma 59.5%
active: SF-539 CNS 1.94%

Cc1ccc2nc(-c3ccc(-c4nnc(SCC(=O)Nc5ccc(Cl)cc5)o4)cc3)[nH]c2c1
inactive: DU-145 prostate 45% | K-562 leukemia 18% | MALME-3M melanoma 26.2% | MDA-MB-231 breast 10.6% | SF-268 CNS 68.6% | SF-295 CNS 21.4% | SF-539 CNS 57% | UACC-257 melanoma 102% | M14 melanoma 53.6%

NS(=O)(=O)c1ccc(NC(=O)CSc2ccc(-c3ccccc3)nn2)c(Br)c1
inactive: DU-145 prostate 75.9% | K-562 leukemia 96% | MALME-3M melanoma 72.8% | MDA-MB-231 breast 47.7% | SF-268 CNS 20.8% | SF-295 CNS 69.9% | SF-539 CNS 48.5% | UACC-257 melanoma 100% | M14 melanoma 99.1%

COc1ccc(-c2cc(-c3cc(C(=O)c4ccccc4)n4ccc(C)cc34)nc(N)c2C#N)cc1
active: SF-539 CNS 7.52%
inactive: DU-145 prostate 77.9% | K-562 leukemia 88.3% | MALME-3M melanoma 50.8% | MDA-MB-231 breast 34.4% | SF-268 CNS 41.2% | SF-295 CNS 45.2% | UACC-257 melanoma 84.4% | M14 melanoma 79.8%

Cn1cc(/C=N/Nc2ccnc3cc(Cl)ccc23)c2ccccc21
active: DU-145 prostate -92.7% | K-562 leukemia 2.82% | MALME-3M melanoma -82.1% | MDA-MB-231 breast -90.4% | SF-268 CNS -73.9% | SF-295 CNS -93.9% | SF-539 CNS -92% | UACC-257 melanoma -71% | M14 melanoma -66.9%

Cc1noc2c(Cc3ccccc3)nn(CC(=O)N/N=C/c3ccc(Cl)cc3)c(=O)c12
inactive: DU-145 prostate 68.9% | K-562 leukemia 93.7% | MALME-3M melanoma 34.4% | SF-268 CNS 59.8% | SF-295 CNS 38.8% | SF-539 CNS 67.7% | UACC-257 melanoma 96% | M14 melanoma 94.4%
active: MDA-MB-231 breast 5.74%

Cc1cc(C)nc(NS(=O)(=O)c2ccc(N/C(N)=N/c3nccc(-c4ccccc4)n3)cc2)n1
inactive: DU-145 prostate 88.8% | K-562 leukemia 49.3% | MALME-3M melanoma 63.3% | MDA-MB-231 breast 59.4% | SF-268 CNS 82% | SF-295 CNS 52.2% | SF-539 CNS 70% | UACC-257 melanoma 94% | M14 melanoma 88.4%

CC1=C2C(=C[C@@](C)(CO)[C@@H]2O)/C(=N\N)[C@](C)(O)C12CC2
active: DU-145 prostate 1.63% | MALME-3M melanoma -76.2% | MDA-MB-231 breast -21% | RXF 393 renal -90.5% | SF-268 CNS -3.67% | SF-295 CNS -14.8% | SF-539 CNS -75.8% | UACC-257 melanoma -49.4% | M14 melanoma 5.88%
inactive: K-562 leukemia 19.3%

CS(=O)(=O)Nc1ccc(-c2ccc3c(c2)ncn3-c2ccc(NC(=O)Nc3ccc(Br)cc3)cc2)cc1
active: K-562 leukemia 4.89% | MALME-3M melanoma -20.2% | RXF 393 renal -16.8% | SF-295 CNS -38.3% | SF-539 CNS -34.5% | UACC-257 melanoma -16.9% | M14 melanoma 4.32%
inactive: DU-145 prostate 29.8% | MDA-MB-231 breast 13.6% | SF-268 CNS 26.4%

COc1cc2c3c(n(CCCN4CCOCC4)c(=O)c2cc1OC)-c1nc2c(cc1C3=O)OCO2
active: DU-145 prostate 3.38% | MDA-MB-231 breast 6.41% | SF-295 CNS -30.8% | SF-539 CNS -38.7%
inactive: K-562 leukemia 25.9% | MALME-3M melanoma 40.2% | SF-268 CNS 21.9% | UACC-257 melanoma 51% | M14 melanoma 13.4%

O=c1[nH]c2ccccc2cc1CSc1ccc(Nc2nccc(-c3ccc(Cl)cc3)n2)cc1
inactive: K-562 leukemia 36.2% | UACC-257 melanoma 54.1% | M14 melanoma 30.8%
active: DU-145 prostate -52% | MALME-3M melanoma -54.3% | MDA-MB-231 breast -56.1% | SF-268 CNS 2.16% | SF-295 CNS -90.8% | SF-539 CNS -89%

O=C(CSc1nnc(-c2ccc3nc(-c4ccccc4)[nH]c3c2)o1)Nc1ccc(Br)cc1
active: MALME-3M melanoma 5.76% | SF-539 CNS 8.7%
inactive: DU-145 prostate 78.2% | K-562 leukemia 18.4% | MDA-MB-231 breast 52.3% | SF-268 CNS 87.8% | SF-295 CNS 74.3% | UACC-257 melanoma 98.8% | M14 melanoma 52.3%
